Most compounds without a hit are left out; they make up all but 0.77% or so of the library.
RE007 growth inh: less growth of the S. pombe RE007 Vpr strain; S. pombe RE007 Vpr strain, BacTiter-Glo ATP luminescence, 24 h; Potency, µM (doses to about 92.2 µM), hits mostly inhibitors; actives 0.21% (n = 360,000); AID 651644; active = well fitted falling curve with a large enough effect; inconclusive = small, poorly fitted or top-dose-only effect; inactive = no such curve, though single readings can be large or run the other way; also: nearly all actives have a fitted effect of over 50% in size
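Fission yeast RE007 carrying one integrated HIV-1 vpr copy, seeded at OD 0.01 in PMG+AL medium with 23 nL pinned compound. Grown 24 h at 30 degrees; viability read by BacTiter-Glo luminescence after 5 min.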
NS1 function inh: influenza NS1 inhibition; AID 2326; Potency, µM (titrated, usually from 46.1 µM); actives 0.4% (n = 270,000); calls by dose curve; also: actives are rising curves; nearly all actives have a fitted effect of over 50% in size
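S. cerevisiae expressing influenza A NS1, grown in glucose, washed, then diluted 1:100 into pH 6.0 -URA galactose medium with 23 nl compound. Growth recovery read as OD600; NS1-free strain serves as control.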
LmPK inhibitor: LmPK (Leishmania mexicana) enzyme inhibition. Q27686. purified LmPK, Kinase-Glo ATP luminescence, 1 h. Potency, µM (doses to about 57.5 µM), actives largely listed as inhibitors. actives 0.37% (n = 290,000). AID 1721
Target sequence (Q27686 whole entry, looked up): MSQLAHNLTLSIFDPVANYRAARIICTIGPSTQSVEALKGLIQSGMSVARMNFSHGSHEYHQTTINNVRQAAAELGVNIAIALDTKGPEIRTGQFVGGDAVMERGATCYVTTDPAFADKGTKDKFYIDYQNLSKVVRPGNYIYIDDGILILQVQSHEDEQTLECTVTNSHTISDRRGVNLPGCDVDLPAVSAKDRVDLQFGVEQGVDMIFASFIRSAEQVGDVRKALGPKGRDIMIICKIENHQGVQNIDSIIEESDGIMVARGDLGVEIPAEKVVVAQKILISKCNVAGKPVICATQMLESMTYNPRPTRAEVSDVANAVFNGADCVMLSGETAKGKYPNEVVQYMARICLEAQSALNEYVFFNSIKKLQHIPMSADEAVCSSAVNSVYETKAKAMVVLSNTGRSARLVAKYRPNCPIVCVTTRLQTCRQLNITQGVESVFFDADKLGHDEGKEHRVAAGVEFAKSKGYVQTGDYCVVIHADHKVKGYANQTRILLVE
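0.1 nM LmPK, 0.5 mM PEP, 0.1 mM ADP; 50 mM imidazole pH 7.2, 7 mM MgCl2, 50 mM KCl; 1 h RT. Kinase-Glo luminescence readout, normalized to no-enzyme (full inhibition) and uninhibited wells.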
Tb PYK inh: blocks Trypanosoma brucei pyruvate kinase | Q57TT1 | TbPYK enzyme, Kinase-Glo Plus ATP luminescence, 45 min | actives 0.12% (n = 410,000) | AID 624173 | Potency, µM (top dose mostly 76.8 µM), actives largely listed as inhibitors; also: nearly all actives have a fitted effect of over 50% in size
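Enzyme and substrate buffer are dispensed first and compound is pin-transferred. ADP at 130 uM final then starts the reaction, which runs 45 min at room temperature. Detection reagent is added for 10 min before luminescence is imaged.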
Hits are given with their value; . = inactive; ? = inconclusive; / = no result given; ! = a repeat was not active; [ ] = remark or other dose. Unless noted, calls follow the shape of the dose curve; as a rule, active = well fitted curve in the direction sought with a large enough effect; inconclusive = small, poorly fitted or top-dose-only effect, or another doubt; inactive = no such curve, though single readings can be large; an effect the other way counts as inactive or inconclusive.

SMILES | RE007 growth inh | NS1 function inh | LmPK inhibitor | Tb PYK inh
Cc1ccc(S(=O)(=O)Oc2cc(S(=O)(=O)O)cc3cc(S(=O)(=O)O)cc(N)c23)cc1 | / | . | / | /
COCCNC(=O)/C(C#N)=C/c1ccc(O)cc1 | ? | . | 13µM | ?
O=C(Nc1ccc(OCc2ccccc2)cc1)c1ccccc1 | . | / | . | .
CCn1c(Cc2ccccc2)n[nH]c1=S | . | ? | . | ?
Cc1cccc(C(=O)OCC(=O)N2CCCC2=O)c1O | 2µM | / | / | .
Oc1ccc(C2=NN(c3ccccc3)C(c3ccc(F)cc3)C2)cc1 (stereo unspecified) | 40µM | . | . | .
Fc1cccc(-n2ncc3c2ncn2nc(Cc4ccccc4)nc32)c1 | / | / | / | .
Cc1ccc(-n2c(Cl)c(Cl)nc(Cl)c2=O)cc1 | 10µM | . | . | .
O=c1oc2ccccc2cc1-c1nc2c(s1)CCCC2 | . | . | 12.6µM | .
COc1cc(C=C2C(=O)C=CC2=O)ccc1O | 2µM | / | / | 3.55µM
COc1cccc(C2C(C(=O)c3sc(C)nc3C)=C(O)C(=O)N2CCN(C)C)c1OC (stereo unspecified) | / | 8.91µM | . | /
Oc1ccc(-c2n[nH]c(=S)n2-c2ccc3c(c2)OCCO3)c(O)c1 | / | ? | ? | 2.8µM
Cc1cc(C)cc(NC(=O)CN2C(=O)CCc3cc(S(=O)(=O)N4CCCCC4)ccc32)c1 | / | / | / | .
COc1cc(OC)c(/C=N/n2c(C3CCCCC3)n[nH]c2=S)c(OC)c1 | . | . | ? | 8.91µM
CC1(c2ccc([N+](=O)[O-])cc2)Nc2ccccc2S1 (stereo unspecified) | 39.8µM | . | . | .
COc1cc(/C=N/Nc2nncn2/N=C/c2ccc(O)c(OC)c2)ccc1O | . | / | 14µM | ?
CCC(C)C1OC2(C=CC1C)CC1CC(C/C=C(\C)C(OC3CC(OC)C(OC4CC(OC)C(NC(C)=O)C(C)O4)C(C)O3)C(C)/C=C/C=C3\COC4C(O)C(C)=CC(C(=O)O1)C34O)O2 (stereo unspecified) (tested in a mixture with another compound) | / | / | / | .
COCn1c(-c2ccc(OC)cc2)nc2ccccc21 | . | . | 22.4µM | .
CO[C@H]1OC2O[C@@]3(C)CC[C@H]4[C@H](C)CC[C@@H]([C@H]1C)[C@@]24OO3 (stereo partly specified) | / | / | / | .
CCN(CC)C1CC(=O)N(c2cccc(Cl)c2)C1=O (stereo unspecified) | 5.62µM | . | . | .
Oc1ccc(-c2cn3ccccc3n2)cc1 | . | . | 22µM | .
Cc1ccc(Cn2nnc3c(=O)[nH]c(C4CCCN(S(=O)(=O)c5ccc(F)cc5)C4)nc32)cc1 (stereo unspecified) | . | . | . | .
CC(C)(CN)SCc1ccccc1 | / | . | / | /
Cc1c(C2(O)CCCCC2)[nH]c2ccc(C(F)(F)F)cc12 | 40µM | / | / | .
COc1ccc(NC2CCN(C3CC(=O)N(c4ccc(F)c(Cl)c4)C3=O)CC2)cc1 (stereo unspecified) | 6.31µM | . | . | .
SMILES | RE007 growth inh | NS1 function inh | LmPK inhibitor | Tb PYK inh
COc1ccc(-c2cc(C(=O)Nc3c(C(=O)c4ccc(C)c(F)c4)oc4ccccc34)no2)cc1 | / | / | / | .
CCOC(=O)C1CCCN(C2CC(=O)N(c3ccccc3)C2=O)C1 (stereo unspecified) | ? | . | . | .
COc1ccc(C)cc1-n1c(-c2ccncc2)n[nH]c1=S | . | . | 10µM | 14µM
O=C(CCN1CCOCC1)c1ccc(Cl)cc1 | 40µM | . | . | .
Cc1cccc(Nc2n[nH]c(=S)s2)c1C | . | . | . | ?
O=C(Nc1ccc(Nc2ccc3c(c2)C(=O)c2ccccc2C3=O)c2c1C(=O)c1ccccc1C2=O)c1ccccc1 | / | . | / | /
Cc1nc(C)c(C(=O)C2=C(O)C(=O)N(CCN(C)C)C2c2cccs2)s1 (stereo unspecified) | . | . | . | .
COC(=O)c1cccnc1-n1c(=O)c2cccnc2n(CC(=O)Nc2ccccc2F)c1=O | / | / | / | .
COc1cc(N2C(=O)C=CC2=O)ccc1N1C(=O)C=CC1=O | . | / | / | 4.5µM
Cc1ccc([C@@]2(C)CC/C(=N/N=C3\CC[C@](C)(c4ccc(C)c(C)c4)c4cc(C)c(C)cc43)c3cc(C)c(C)cc32)cc1C | / | . | / | /
C[C@@H]1CN(CC(=O)Nc2ccc3c(c2)Cc2cccc(-c4cc(=O)cc(N5CCOCC5)o4)c2S3)C[C@H](C)O1 | / | / | / | .
O=c1c(-c2n[nH]c(=S)n2-c2ccccc2)cccn1Cc1cccc(Cl)c1 | . | / | . | 13µM
COc1ccccc1C(=O)NCCNc1nc2cc(C)cc(C)c2cc1C#N | . | . | . | .
O=C1/C(=C/c2cccnc2)CC/C1=C\c1cccnc1 | . | / | .[11.5 µM] | .
O=C(N/N=C\c1ccc2c(c1)OCO2)c1ccco1 | . | . | 14.1µM | .
CCOC(=O)c1ccc(NC(=O)CC2OCCN(CC)C2=O)cc1 (stereo unspecified) | 4.5µM | . | . | .
Cc1ccc(-n2c(SCC(=O)Nc3ccc(C(=O)O)cc3)nnc2-c2ccncc2)cc1 | . | . | . | .
Nc1cccc(-c2nc3ccccc3[nH]2)c1 | . | . | ? | .
Cc1ccc(-c2cc(-c3ccc(C)cc3)[n+](-c3ccccc3)c(-c3ccc(C)cc3)c2)cc1 | . | / | / | .
CCOC(=O)C1=C(C)N(c2ccccc2)C(=O)/C1=C\c1ccc(O)c(OC)c1 | . | 2.51µM | ? | .
O=C(Nc1ccccc1)C(Cl)C(=O)c1ccccc1 (stereo unspecified) | 7.08µM | . | . | .
Fc1ccc(-n2c(-c3ccc4ccccc4n3)n[nH]c2=S)cc1Cl | . | / | . | .
Cc1nn(C)cc1-c1n[nH]c(=S)n1-c1ccc(Cl)cc1 | . | . | 7.94µM | ?
CCC(CC)C(C(=O)NCc1ccccc1)N(C)Cc1ccc(Cl)c(Cl)c1 (stereo unspecified) | . | / | / | /
O=C(C1CCN(C2CC(=O)N(c3cccc(Cl)c3)C2=O)CC1)N1CCCC1 (stereo unspecified) | 12.6µM | . | . | .
Cc1nc(-c2cccc(NC(=O)Nc3ccc([N+](=O)[O-])cc3)c2)no1 | / | / | / | .
Nc1ccc(-n2cc(-c3ccccc3)[nH]c2=S)cc1 | . | . | ? | 2.5µM
COc1cc(/C=N/N=C2/NC(=O)C(CC(=O)O)S2)ccc1OCc1ccc(Cl)cc1 (stereo unspecified) | . | . | ? | 18µM
COc1ccc2nc(-c3ccccc3)[nH]c2c1 | ? | . | 16µM | .
On1ccccc1=S | 4.5µM | / | / | ?
